Bioassay records from PubChem BioAssay.
Compounds with a hit are over-represented: about 31% of the library has one in this group of screens.
CYP2C9 inh: human CYP2C9 inhibition | CYP2C9 Supersomes, luciferin-H conversion, luminescence | inhibition, % at 5 µM | 96,000 compounds, 20% hits | AID 777;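 active = blocking of liver enzyme CYP2C9 beyond about 50% at 5 µM, limit read from the data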
CYP2C9 activ: increases human cytochrome P450 2C9 activity; P11712; recombinant CYP2C9, luciferin-H conversion, luminescence; stronger effect = higher value; factor 1 = untreated enzyme, 0 = blocked; activation factor at 5 µM; 96,000 compounds, 1.4% hits;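 active = activation factor of 2 or more for CYP2C9 at a 5 µM dose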;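 note: 0 = sulfaphenazole-blocked wells and 1 = vehicle-only wells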
CYP2C19 inhib: human CYP2C19 inhibition. CYP2C19 Supersomes, luciferin-H EGE luminescence, 30 min. P33261. inhibition, % at 5 µM. 96,000 compounds, 21% hits. AID 778;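 active = CYP2C19 inhibition above a set limit at 5 µM in the primary screen, cut at about 50% in these data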;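 note: plate controls were negative control wells for no effect and 2.5 mM tranylcypromine positive control for full effect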
PLAP act: human PLAP activation | purified PLAP enzyme, luminescent substrate read-out; stronger effect = higher value | activation fold at 20 µM | 96,000 compounds, 1.2% hits | AID 696; in the data active = activation fold above about 2
Target sequence (P05187 whole entry, looked up): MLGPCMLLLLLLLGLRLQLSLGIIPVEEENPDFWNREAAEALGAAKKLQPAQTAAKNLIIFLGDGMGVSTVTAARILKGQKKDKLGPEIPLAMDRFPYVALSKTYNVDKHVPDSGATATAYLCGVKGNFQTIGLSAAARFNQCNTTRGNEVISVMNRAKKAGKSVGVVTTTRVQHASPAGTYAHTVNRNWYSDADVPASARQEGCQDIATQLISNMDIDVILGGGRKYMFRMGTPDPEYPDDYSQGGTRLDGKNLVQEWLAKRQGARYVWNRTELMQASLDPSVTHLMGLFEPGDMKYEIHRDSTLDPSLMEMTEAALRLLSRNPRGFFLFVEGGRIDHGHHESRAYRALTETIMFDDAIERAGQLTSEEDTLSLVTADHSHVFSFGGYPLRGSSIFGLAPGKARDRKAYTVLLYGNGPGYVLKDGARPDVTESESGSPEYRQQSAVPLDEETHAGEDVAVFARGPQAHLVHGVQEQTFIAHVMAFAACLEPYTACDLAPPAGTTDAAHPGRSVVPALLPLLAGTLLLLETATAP
CYP2C19 act: cytochrome P450 2C19 (human) activation; activation factor at 5 µM; 96,000 tested, under 10 active; P33261; recombinant CYP2C19, luciferin-H EGE luminescence; stronger effect = higher value; 0 = fully inhibited enzyme, 1 = untreated enzyme;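 active = activation factor of at least 2 at 5 µM in the primary screen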;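 note: 0 = wells with 2.5 mM tranylcypromine and 1 = vehicle-only wells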
* = called active by the depositor.

SMILES	CYP2C9 inh	CYP2C9 activ	CYP2C19 inhib	PLAP act	CYP2C19 act
Cc1cc(/C=C(/C#N)c2nc3ccccc3[nH]2)c(C)n1-c1cccc([N+](=O)[O-])c1	81*	0.2	40	1.5	0.6
CCCC(=O)OCC(=O)Nc1ccc(OC(F)F)cc1	47	0.5	59*	0.9	0.4
COc1ccc(CNc2ncnc(N)n2)cc1	-3	1	0	1	1
N#CC1=C2SCCN2C(=O)C(C#N)C12CCCCC2 (configuration not stated)	36	0.6	45	1	0.5
COc1ccc(N(C(=O)Cn2nnc3ccccc32)C(C(=O)NCc2ccco2)c2ccc(C)o2)cc1 (configuration not stated)	58*	0.4	68*	1.6	0.3
COc1ccccc1N1CCN(C(=O)c2ccc(NC(C)=O)cc2)CC1	-4	1	-5	1	1
O=C(CSc1nnc(-c2cnccn2)n1Cc1ccco1)c1ccccc1	38	0.6	35	0.9	0.7
COc1ccc(NC(=O)CN(c2ccccc2)S(=O)(=O)N(C)C)cc1OC	39	0.6	21	1.3	0.8
CN(C)S(=O)(=O)c1ccc(NC(=O)N2CCN(c3ccccc3Cl)CC2)cc1	-5	1	-1	1	1
Cc1ccc(OC(=O)NC2CCS(=O)(=O)C2)cc1C (configuration not stated)	-6	1.1	1	0.8	1
CCOCCc1nnc(NC(=O)c2cc(OC)c(OC)c(OC)c2)s1	-4	1	7	1.4	0.9
CC1CCCCN1C(=O)Cn1c(=O)n(CCC(=O)NCc2ccco2)c(=O)c2sccc21 (configuration not stated)	9	0.9	-10	1	1.1
Cc1nnc(NC(=O)COc2ccccc2)s1	22	0.8	13	0.8	0.9
COC(=O)c1ccc(OC)c(CSc2nnc(COc3ccccc3)o2)c1	38	0.6	38	0.8	0.6
CC1=NN(c2ccccc2)C(=O)/C1=C\c1c(C)[nH]n(-c2ccccc2)c1=O	51*	0.5	-5	0.9	1
Cc1ccc2cc(CCNC(=O)c3ccc4c(c3)OCO4)c(=O)[nH]c2c1C	60*	0.4	0	1	1
N#Cc1c(N)oc(-c2ccco2)c1-c1ccco1	64*	0.4	22	0.9	0.8
O=C(c1oc(=O)c2ccccc2c1-c1ccccc1)N1CCN(C2CCCCC2)CC1	70*	0.3	99*	1.4	0
Cc1ccc2nc(SCC(=O)N3c4ccccc4CC3C)c(C)cc2c1 (configuration not stated)	67*	0.3	38	0.9	0.6
CC(=O)OCC(=O)Nc1ccc(Cl)cc1Cl	0	1	9	1	0.9
CC(C)CNC(=O)c1cccc(NC(=O)c2ccco2)c1	6	0.9	-4	0.7	1
CCOC(=O)c1nnn(-c2nonc2N)c1CN(C)Cc1ccccc1	83*	0.2	33	0.8	0.7
O=C(COC(=O)CCC(=O)c1cccs1)Nc1ccc(S(=O)(=O)N2CCOCC2)cc1	89*	0.1	21	1.5	0.8
Cc1nn2c(-c3ccncc3)nnc2c2ccccc12	26	0.7	85*	1	0.1
Cc1ccc(S(=O)(=O)Nc2nc(C)c(NC(=O)Nc3ccc(Cl)cc3Cl)s2)cc1	61*	0.4	4	1.3	1
SMILES	CYP2C9 inh	CYP2C9 activ	CYP2C19 inhib	PLAP act	CYP2C19 act
COc1ccccc1C(=O)Nc1cc2cc(Cl)ccc2oc1=O	-61	1.6	7	0.9	0.9
CC1Oc2ccccc2N(CC(=O)NCCc2ccccc2)C1=O (configuration not stated)	26	0.7	94*	1.1	0.1
C=C(C)Cn1c(SCC(=O)O)nnc1-c1ccc(OC)cc1	-13	1.1	-15	1	1.1
O=S(=O)(c1cccs1)N1CCc2ccccc21	-131	2.3*	51*	1	0.5
Cc1ccc(N(CC(=O)Nc2ccc(C)cn2)S(=O)(=O)c2c(C)nn(C)c2C)cc1	84*	0.2	76*	1.4	0.2
COc1cccc(-c2nc(-c3ccc(NC(=O)c4cccnc4)cc3)no2)c1	9	0.9	-1	1	1
N#Cc1nc(-c2cccs2)oc1NCc1ccccc1Cl	57*	0.4	20	0.9	0.8
CCOC(=O)Cn1c(=NC(=O)CSC(C)=O)sc2cc(F)ccc21	16	0.8	35	1	0.7
O=C(N/N=C/c1ccc(OC(=O)c2cccs2)cc1)c1cccc(F)c1	12	0.9	-9	1.2	1.1
COc1cc2c(cc1OC)C1=C(C#N)CC/C(=N\S(=O)(=O)c3cccc(Cl)c3)N1CC2	63*	0.4	27	1.1	0.7
COc1ccc(OC)c(NC(=O)C2COc3ccccc3O2)c1 (configuration not stated)	16	0.8	67*	1	0.3
O=C(c1ccc(N2CCCC2=O)cc1)N1CCCCCC1	1	1	58*	1	0.4
COc1ccc(-c2cc(C(=O)NCc3ccccc3)no2)cc1OC	10	0.9	14	0.9	0.9
C/C(=N/Oc1nc(C)cc(C)n1)c1ccc(F)cc1	4	1	15	1	0.9
COc1ccc(Cl)cc1NC(=O)CN1CCC(n2nnc3cc(F)ccc32)CC1	19	0.8	76*	0.8	0.2
Cc1cc(C)c(S(=O)(=O)N2CCN(c3ccc([N+](=O)[O-])c(-n4nc(C)cc4C)c3)CC2)c(C)c1	60*	0.4	18	1.4	0.8
CC(=O)C1=C(C)NC(SCC(=O)c2ccc(-c3ccccc3)cc2)=C(C#N)C1c1cccnc1 (configuration not stated)	86*	0.1	96*	1.2	0
O=C(NNc1cccc(Cl)n1)Nc1ccccc1	1	1	35	0.9	0.6
COc1ccc(NS(=O)(=O)c2ccc(SC)cc2)c(OC)c1	-60	1.6	87*	0.9	0.1
CCC(C)[C@H](NC(=O)NCc1ccc(Cl)cc1)C(=O)OC (some centres not stated)	22	0.8	52*	1.1	0.5
CCOc1ccccc1NC(=O)N1CCC(n2nnc3cc(C)ccc32)CC1	-22	1.2	90*	1.5	0.1
Cc1noc(C)c1C(=O)N1CCN(CCc2ccccc2)CC1	7	0.9	17	1	0.8
COc1ccc(NC(=O)CN2CCN(CC(=O)Nc3ccccc3Cl)CC2)cc1	49	0.5	85*	1.4	0.2
CCOC(=O)C1CCN(S(=O)(=O)c2c(C)n(C)c(=O)n(C)c2=O)CC1	-7	1.1	2	1	1
Cc1ccc(S(=O)(=O)N(C)CCCC(=O)Nc2ccncc2)cc1	96*	0	99*	0.7	0
CC(C)N(CCCNC(=O)CC1Oc2ccccc2NC1=O)Cc1ccccc1 (configuration not stated)	-5	1.1	-3	1.2	1
CCOc1ccc(C(=O)Nc2cnn(Cc3ccc(Cl)c(Cl)c3)c2)cc1	20	0.8	36	0.7	0.6
